The record followed here is ChEMBL document CHEMBL4513216, “Probing the Open Global Health Chemical Diversity Library for Multistage-Active Starting Points for Next-Generation Antimalarials” (ACS Infect Dis, 2020).

Among all 68,000 compounds or so, about 2,700 (4%) showed an effect of 50% or more. Only a selection was taken, and strong results are over-represented in it overall.

This test deals with Plasmodium berghei. The experiment in a line: Screen against P. berghei liver stage (PbLuc), transformed with Luciferase, at 2uM. The class given is functional, HepG2. The conditions noted are these: tested at 2 uM.
Consider `O=C(c1ccoc1)N1CC[C@H]2OCC[C@@]2(COc2ncccc2F)C1`, for which the INHIBITION came to 30.79%.

Consider `CS(=O)(=O)NC1CC(=O)N(c2ccccc2Cl)C1` (stereo not given), for which the INHIBITION is on record as 34.28%.

`CC(C)c1nc(C2CCCN(C(=O)CCn3ccccc3=O)C2)no1` (stereo not given): the INHIBITION came out at 29.59%.

As to `Cc1cc(CN(C)C(=O)CN2CCCCCC2=O)no1`, the INHIBITION is listed as 33.35%.

In the case of `C=Cc1ccc(C(=O)N2CCCC(Nc3ccc(OC)cc3)C2)cc1` (stereo not given), the INHIBITION was 19.42%.

As for `Cn1ncnc1CNc1ccc2c(c1)N(C(=O)OC(C)(C)C)CCC2`, the INHIBITION worked out at 33.49%.

`COc1ccc(CN(C)C(=O)NC(C)c2nncn2C)cc1F` (stereo not given): the INHIBITION is listed as -6.61%.

`OC1(CNC2CCN(Cc3ccncc3)CC2)CCc2ccccc21` (stereo not given): the INHIBITION is listed as -49.57%.

`Cc1nc(C2CCCN(C(=O)c3ccc(OCC4CC4)nc3)C2)no1` (stereo not given): the INHIBITION is given as 28.65%.

In the case of `O=C(C1CCOCC1)N1CCC2(CC1)CN(c1ccsc1)C(=O)CO2`, the INHIBITION was -17.15%.

Consider `O=C(NCc1nnc2ccccn12)N1CCOC(c2ccsc2)C1` (stereo not given), for which the INHIBITION came out at 63.39%.

Consider `CC(C)Cn1cncc1-c1nc2c([nH]1)CC(C)(C)CNC2=O`, for which the INHIBITION is reported as -54.78%.

As to `CC(C)(C)Oc1ccc(NCC(=O)NCc2ccco2)cc1`, the INHIBITION is reported as -62.92%.

Turning to `Cc1ncoc1C(=O)N1CC[C@@]2(C[C@H](NS(C)(=O)=O)CCO2)C1`, the INHIBITION came to -43.98%.

Consider `N#Cc1ccc(N2CCC(OC3CCOCC3)CC2)cc1Cl`, for which the INHIBITION is on record as 26.51%.

As for `CC(C)(C(=O)N1CCC(CS(N)(=O)=O)CC1)c1ccccc1F`, the INHIBITION came out at 30.06%.

Regarding `CS(=O)(=O)N1CC(c2n[nH]c3ncccc23)C1`, the INHIBITION is 31.98%.

Take `COc1ncc(NCc2ccc(C#N)cc2)cc1C(N)=O`: the INHIBITION stood at 63.31%.

For the molecule `O[C@@H]1CC(CNCC2CCCC2)(COc2cccnc2)C[C@@H]1O` (stereo not given in full), the INHIBITION was determined as 42.64%.

With `CCc1nc(-c2noc3ccc(C(=O)N(C)CCOC)cc23)co1`, the INHIBITION was found to be 63.23%.

As to `CC(CC(=O)NS(=O)(=O)c1ccc2c(c1)OCCO2)c1ccc(F)cc1` (stereo not given), the INHIBITION is 61.3%.

As for `CCN(C(=O)CN1CCC(c2n[nH]c(C3CC3)n2)CC1)C1CC1`, the INHIBITION is given as 38.67%.

With `CS(=O)(=O)c1cccc(OCC(=O)N2CCCC2c2ccc[nH]2)c1` (stereo not given), the INHIBITION is listed as 9.27%.

For `CC(SCC(=O)N(C)CC(=O)NC1CC1)c1ccccc1F` (stereo not given), the INHIBITION is -16.7%.

Consider `COCC1CC2(CCN(S(=O)(=O)C3CC3)CC2)CN1c1ncccn1` (stereo not given), for which the INHIBITION was 15.39%.

In the case of `CC(C(=O)NCc1ccc(N2CCN(C)CC2)nc1)n1cccn1` (stereo not given), the INHIBITION is recorded as 23.16%.

In the case of `O=C1CC2(CCN(S(=O)(=O)C3CC3)C2)CN1c1cncnc1` (stereo not given), the INHIBITION is recorded as 34.34%.

As to `Cc1cc(NC(=O)CN2CCCCC2Cn2nc(C)nc2C)on1` (stereo not given), the INHIBITION is 27.5%.

For `COc1cccc(CN2CCc3nc(C(=O)NCC(C)C)sc3CC2)c1`, the INHIBITION was -4.19%.

In the case of `COCCSCC(=O)NCc1ccc(N(C)C)cc1`, the INHIBITION is 47.04%.

`COC(=O)c1ccc(Cl)c(NS(=O)(=O)c2cnn(C)c2)c1`: the INHIBITION came to 50.48%.

`CN1CC(C(=O)NCc2ccnc(-n3cccn3)c2)CC1=O` (stereo not given): the INHIBITION is 67.99%.

Regarding `Nc1ncc(C(=O)N2CCC3(CCCO3)CC2)c(-c2ccccc2)n1`, the INHIBITION came out at 14.83%.

Turning to `Cc1ccc(CN2CCN(C(=O)c3ccc(Br)o3)CC2)cc1`, the INHIBITION is 45.77%.

As for `Cc1ccc(N2CC3(COCCN(Cc4nccs4)C3)OCC2=O)s1` (stereo not given), the INHIBITION was determined as 58%.

As for `CCC[C@H]1CN(C(=O)Cn2ccccc2=O)C[C@@H]1NS(C)(=O)=O`, the INHIBITION is 5.21%.

`Cc1ccc(-n2ccnc2)c(C(=O)NCCOCC2CCCO2)c1` (stereo not given): the INHIBITION was determined as 51.4%.

`Nc1ncccc1CN1C[C@@H](C(=O)O)[C@H](c2cccc(F)c2)C1`: the INHIBITION is given as 1.22%.

On to `Cc1cn2nc(N3CCN(Cc4c(C)noc4C)CC3)sc2n1`, for which the INHIBITION turned out to be -4.99%.

`Cc1nc(-c2ccccc2)cc2nn(CC(N)=O)c(=O)n12`: the INHIBITION is 20.88%.

`OCC1CCC2(CC1)CN(Cc1ccccc1F)Cc1ccccc1O2` (stereo not given): the INHIBITION is listed as 2.71%.

Consider `CC1c2ncc(COc3cccnc3)n2CCN1C(=O)C1=CCCCC1` (stereo not given), for which the INHIBITION is listed as 52.36%.

With `COCCNC(=O)[C@H]1CC[C@@H]2[C@@H](CCN2c2ncc(F)cn2)O1`, the INHIBITION was 31.65%.

As for `Cc1cc(C)n(CC2CCCN2CC(=O)Nc2nncs2)n1` (stereo not given), the INHIBITION was 37.08%.

`CCn1ncc(S(=O)(=O)NC(C)c2cc(OC)ccc2OC)c1C` (stereo not given): the INHIBITION was 0.08%.

Consider `O=C1CN(Cc2ccc3ccccc3n2)CCN1C1CCCC1`, for which the INHIBITION is -34.37%.

Consider `O=C(CN1C(=O)CCC1=O)N1CCC(S(=O)(=O)Cc2ccco2)CC1`, for which the INHIBITION stood at 53.81%.

Consider `Cc1cc(S(=O)(=O)Nc2onc(C)c2C)sc1C`, for which the INHIBITION was 36.28%.

On to `CCc1nnc(SCc2nonc2C)n1C1CC1`, for which the INHIBITION turned out to be -11.87%.

Take `CNC(=O)N1C[C@@H]2C[C@H](C(=O)Nc3ccccc3)[C@H](C1)O2`: the INHIBITION was 6.57%.

Consider `CCc1nc(-c2ccc(NC(=O)N3CCOCC3)cc2)no1`, for which the INHIBITION was found to be -52.23%.

As to `COC(=O)c1ccc(Cl)c(NS(=O)(=O)c2cn(C)cn2)c1`, the INHIBITION is given as -9.88%.

With `CC(=O)N(Cc1noc(C)n1)C1CCN(Cc2ncc(C(C)C)o2)C1` (stereo not given), the INHIBITION worked out at 8.06%.

With `CCc1nc(C2CCCN(C(=O)c3ccc4[nH]nnc4c3)C2)no1` (stereo not given), the INHIBITION is on record as 38.72%.

In the case of `CN(Cc1ccccc1CN1CCCC1)C(=O)c1c(O)cccc1O`, the INHIBITION worked out at 54.29%.

Regarding `CCCN(CC(=O)NC)C(=O)c1ccc(-c2nc(C)cs2)cc1`, the INHIBITION is listed as 46.98%.

`c1ccc(-c2ncc(CN3CCCCC3CCn3cccn3)cn2)nc1` (stereo not given): the INHIBITION amounted to 11.38%.

Turning to `CC(CS(C)(=O)=O)N(C(=O)Nc1ccc(F)cc1F)C1CC1` (stereo not given), the INHIBITION is -3.43%.

Turning to `Cn1cc(CN2C[C@H]3CCN(C(=O)c4cscn4)C[C@H]3C2)cn1`, the INHIBITION was 34.24%.

For `Cc1cc(F)ccc1N1CCC(N2C[C@@H](CN(C)C)[C@@H](CO)C2)CC1`, the INHIBITION is listed as 35.54%.

Take `CCCn1nc(C(=O)N2CCCC2c2noc(C)n2)ccc1=O` (stereo not given): the INHIBITION was -17.18%.

Turning to `CCCSc1ncc(-c2nccn2CCO)cn1`, the INHIBITION is given as 52.98%.

As for `CCCc1n[nH]c(C2CN(C(=O)CCn3ccccc3=O)CCO2)n1` (stereo not given), the INHIBITION turned out to be 60.09%.

As to `CCN(CCS(=O)(=O)CC)CC1CCCO1` (stereo not given), the INHIBITION is given as 1.03%.

As to `O=C(CCc1cc(F)ccc1F)NS(=O)(=O)c1ccc2c(c1)OCCO2`, the INHIBITION is 66.28%.

As for `Cn1cc(C2CCCN2Cc2csc(C(C)(C)C)n2)cn1` (stereo not given), the INHIBITION is listed as -10.66%.

With `c1cc2c(cc1CN1CCC(Cc3noc(C4CC4)n3)CC1)OCCO2`, the INHIBITION was 1.52%.

As to `CCCS(=O)(=O)c1ncc(CN2CCC(C)CC2)n1CC1CCCO1` (stereo not given), the INHIBITION was found to be 70.81%.

In the case of `CC(C)Nc1cccc(CNC(=O)N2CCCC2)c1`, the INHIBITION is on record as -24.87%.

Turning to `CC(C)C(CCO)NC(=O)Nc1ccc(-c2csnn2)cc1` (stereo not given), the INHIBITION is given as 12.78%.
